Measurements as given in PubChem BioAssay AID624331 (National Center for Advancing Translational Sciences (NCATS), 2012).
Records with an inconclusive call do not appear. A call without a number means that no potency is given here. The source made the active and inactive calls. The call rests on the fitted dose curve; in most records, active means well fitted activation curve with a large enough effect; inconclusive means small, poorly fitted or top-dose-only effect; inactive means no such curve, though single readings can be large or run the other way.

test: qHTS assay for re-activators of p53 using a Luc reporter: Hit Validation with no p53 Expressed; details: p53-null cells, luciferase reporter counter-screen; series mostly up to 46.1 µM
How it was run: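 Counter-screen of primary hits in a cell line not transfected with p53, in Opti-MEM with 10% FBS; compounds at several concentrations (10 mM stock, 1:5; top 46.1 µM in well), 24 h at 37 deg C, 5% CO2. Luminescence read after 10 min with Amplite reagent.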

| Compound | Potency |
| --- | --- |
| CCOCCCNc1nc2c([nH]1)c(=O)n(C)c(=O)n2C | inactive |
| CC1C(=O)CCN(C(C)(C)C)C1C (centres undefined) | inactive |
| Cc1ccccc1Nc1nc(N)nc(COC(=O)c2ccco2)n1 | inactive |
| CC(=O)Nc1ccc(Nc2cc(C)nc3c(-c4ccccc4)cnn23)cc1 | inactive |
| O=C(Nc1cnc2ccccc2c1)C1COc2ccccc2O1 (centres undefined) | inactive |
| CC(C)CNC(=S)Nc1ccc(Oc2ccccc2)cc1 | inactive |
| COc1cc(N/N=C/c2ccccc2O)ncn1 | inactive |
| Cc1ccc(NC(=O)c2ccc3nc[nH]c3c2)cc1C | inactive |
| CCOc1ccc2c(c1)C(C)=CC(C)(C)N2S(=O)(=O)c1ccc(NC(C)=O)cc1 | inactive |
| CC(C)c1ccc2oc(-c3ccc(N)cc3)nc2c1 | inactive |
| OC1(C2(O)CC(c3ccccc3)ON2)CCCCC1 (centres undefined) | inactive |
| COCCNc1nc2sc3c(c2c(=O)n1Cc1ccco1)CCCCC3 | inactive |
| O=C(CSc1ccccc1)Nc1ccc(-c2nc3ccccc3[nH]2)cc1 | inactive |
| c1nc(C2CCCCC2)cc2cc3c(cc12)OCO3 | inactive |
| O=C(Nc1nc2ccccc2s1)c1ccc2c(c1)OCO2 | inactive |
| Cc1occc1C(=O)NNC(=S)Nc1ccccc1C(F)(F)F | inactive |
| COc1ccccc1-c1cc(C(=O)Nc2cc(C)on2)no1 | inactive |
| CCN(CC)c1ccc(CNc2ccc(Br)cn2)cc1 | inactive |
| Cc1cccc(-n2c(C)cc(/C=N\NC(=O)c3cccs3)c2C)c1 | inactive |
| Cc1ccsc1/C=C1\CCc2ccccc2C1=O | inactive |

| Compound | Potency |
| --- | --- |
| CC(=O)N/C(=C/c1ccc2c(c1)OCO2)C(=O)Nc1ccccc1 | inactive |
| CCN(CC)c1ccc(NC(=O)CN2CCN(CC(=O)Nc3ccccc3F)CC2)cc1 | inactive |
| COc1cccc(C(=O)c2sc(NC(C)C)nc2N)c1 | inactive |
| N#C/C(=C/c1cccnc1)c1ccccc1 | inactive |
| CCn1c(C)nc2cc(C(=O)NNC(=O)c3ccc(C)cc3)ccc21 | inactive |
| CC1CCC(NC(=O)C2CCN(C(=O)Nc3ccccc3)CC2)CC1 (centres undefined) | inactive |
| CCOC(=O)c1[nH]c(C)c(C(=O)NCCC2=CCCCC2)c1C | inactive |
| O=C(COC(=O)c1cc2ccccc2oc1=O)Nc1cccc(S(=O)(=O)N2CCCCCC2)c1 | inactive |
| COc1cccc(-c2cn3nc4c(nc3n2)CCCC4)c1 | inactive |
| Cc1ccc(-c2nnc(Oc3cccc(C)c3)c3ccccc23)cc1 | inactive |
| CCOC(=O)c1ccc2ncc(C(=O)OCC)c(NCc3ccco3)c2c1 | inactive |
| COc1ccc(-n2nc([N+](=O)[O-])c(=NCc3ccco3)n2O)cc1 | inactive |
| O=C(N/N=C\c1cccc(Cl)c1)c1n[nH]c2c1CCCC2 | inactive |
| O=c1oc2ccccc2cc1-c1cn(-c2ccccc2)c(=S)[nH]1 | inactive |
| CN1CC(C(=O)Nc2ccc(F)c(Cl)c2)CC1=O (centres undefined) | inactive |
| COc1cc(OC)cc(C(=O)NNC(=O)c2ccccn2)c1 | inactive |
| COc1nnc(-c2ccc(C)c(S(=O)(=O)N(C)C)c2)c2ccccc12 | inactive |
| Cc1ccc(/C=C(\C#N)C(=O)NCC2CCCO2)o1 (centres undefined) | inactive |
| O=C(COC(=O)CNC(=O)c1ccc([N+](=O)[O-])o1)Nc1ncc(C(F)(F)F)cc1Cl | inactive |
